In PubChem BioAssay AID1159506 (National Center for Advancing Translational Sciences (NCATS), 2015):
Whole data set: some 59,000 sequences, median the read-out near -0.00055, cut for the lowest 2% near -2. This is one part of a sample in which the lowest values are shown more often than they occur.

Assay: Identification of proteins required for the processing of the EWS-FLI1 nascent transcript;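 also: robust z of luciferase light less the median z of siRNAs with the same seed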
Conditions: TC32 Ewing sarcoma NR0B1-luc vs CMV-luc (EWS-FLI1 target promoter against control promoter), 48 h; screened at 20 nM (by protocol)
How it was run: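 TC32 Ewing sarcoma cells carrying NR0B1-promoter or CMV-promoter luciferase reporters were reverse-transfected with single siRNAs at 20 nM, three per gene genome-wide. Luminescence was read after 48 h and normalized to non-targeting controls.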

Sequence | seed-corrected z-score
CUAUAGAUGAAGUAGGUGC against EDA | 1.41
AAACAGUCCAUUAACUUCU against RBM38 | 0.257
UCCGAAAGCACCACGAUGA against SIGIRR | 0.222
UUUGUUGUAGUCACAUUCC against S100A3 | -1.11
AUGCUUAUAGUUGUUCUUC against POU1F1 | -2.19
AAUGUUGACACGUCUCCUG against TOB1 | 0.235
AAACUGAGAAACAUCAAGG against ZNF433 | -1.01
UACUAGAGCAGUGUCUGAG against DNPH1 | 0.502
UAUGUUAUCAGUCCAUCUG against MND1 | 0.573
AGUGGAACAAGAUCUCAGU against NOL6 | 0.803
AAGUUUAUAUACACUUUUG against NDUFS6 | 0.771
UGCUAUAGCACCAACAGCC against CLCN5 | -2.8
UUUUCAUAGAGGAUGAUCU against CRYBB2 | 1.03
UAGCUGUCGAACACCCAGG against PDDC1 | 1.63
UCUAAUCCAAGUUCUACUG against AKAP5 | -0.304
UAAGGUUAGGUUAGGAAUG against SH3BGRL3 | -0.0213
UUCGGAUAUAGAGGUAGGC against SNRNP200 | -2.46
UUUAUAUUCAAUGGGCUUC against FAM45A | -0.523
UAUGAUUAAGAAUGAAACC against OR6C1 | 0.426
UUGGUUAACCAGGUUCACC against LOC390282 | -2.14
UCUUGAAUUGAGCAAGUCC against MGAT5 | 0.401
UGAGUUCCGACACUCCAUC against EIF4EBP1 | 0.187

Sequence | seed-corrected z-score
UACUGAACUCCAUCUGACU against C1orf198 | 1.54
UUUAGUUCCUGAUCGAAAG against ZNF800 | 1.28
AAUGAAUCAAAUGUAACGG against PNPT1 | -0.376
UCAGCUAACUCUGUCUCUG against SNX19P3 | -0.302
UUCUGAGUAAUCUACAAUG against RHOT1 | 0.1
AACAUAGCUAAAGUUGUUG against SLC16A5 | -3.24
UUCUUAUCAAGAAUAGUCC against PTER | -0.285
UGAUGUCUACAAUAUCACC against RPL21 | -2.69
UAAGAUCCGAGUCACUAUC against RPH3AL | -0.639
UUUGUUGACUGCUUGACUG against METAP1D | 0.33
UGUAGGUGUAGGCUGUUCG against RFX2 | -4.23
UGCAUAGACAAGGCAGUCG against ZNRF2 | -2.35
UGUCUUCUAAGUAGAGCCU against VIPR2 | -2.47
AUCUCUUUUAUCAGGGUUG against VEGFB | -2.11
AUAGGUAUCAGGCACCCAG against GABRB2 | 1.35
UUGACUAUAACCUGAAGCC against OTX2 | -2.79
UAAGCAGCUUGUAUUGCUC against KIAA0513 | 0.461
AUGUUUUUCAAGUAGCUUC against CDRT4 | -1.38
UACUGGUCUAGGAGGUAUG against ERRFI1 | -0.314
UAAGUUCUUGUAUCUUCCC against ATP6V1G3 | 0.313
UUUACGUCCAAAGUAGCAC against SEC23B | -0.0983
UUUCCGAUGAUGGUAACCA against OR7C2 | 0.217

Sequence | seed-corrected z-score
AAAGCUGGAAUAAAUAGUC against DLX5 | -0.397
UUCCGUAAGACUGACACUC against REG4 | -15.5
UAUACUAUUGGUAAGUGCA against SND1-IT1 | -0.0514
UCAUCAUCUUCUUCGAGGC against DCLRE1A | -2.16
UCUCUAUCAGUUCUCUUGG against RBM20 | -0.358
UCGGUGAUGAGGCUGAUCC against G6PC3 | -0.843
AACGAAAUAAAAGCUGUCC against CFAP69 | -0.411
UAUGGUUAGACCGCUUUCG against KIAA0408 | 0.0809
AAGUUUUCCAACGUACUCU against IL4 | 0.239
UUCUGAUCAAGGCUAGACC against SHROOM3 | -0.584
UAAAUAGUUCUCGUCUUUC against EHF | 0.511
UCUCUGUACCCAACUCCGC against ZNF212 | -0.31
ACAGAUAUCACAGGUAACC against MCU | 0.266
UUCGAUCACCAUAUACUCC against KCNA3 | 0.36
UUCAUAACGAGUUGGAGCC against RPL30 | -2.42
UUCCGGAACAUGAAGUGCC against DYRK1B | -0.257
UUGGUCUGUAGUACUGUUC against SNX27 | -2.17
UCAGAUUUCAGACCGCCCA against LINC00668 | 0.167
UGGGUCAUGUGCUCUAUCC against HDGFL1 | -0.0953
UCUCUGAAGAGUACAGGAG against PTOV1 | 0.398
UUGGUGAAUAAAUAUCAUC against ZBTB25 | 0.411
UCCAUUUCAGGAGCUACGC against OTULIN | -2.32

Sequence | seed-corrected z-score
UCAGGUUGAUGAAAUGGGC against PRDM15 | -0.519
AAACACUCCACUGAUGUGC against IFT140 | -0.256
UUUCCCAUCAGGGUUAAGC against OR2A12 | -0.365
UAAUGUCCCAAUCGUAUUG against UXS1 | 0.872
UAGGCGACGCCCUUUUUCU against H3.X | -0.0707
UCCUGAACAGGCUUAUCCC against AXIN1 | 0.946
UUCGUUAGUUGUUCUAGGC against RB1CC1 | -2.96
UGAGAGUUGAGCCUUAUCA against OR8B8 | -2.36
UUCUGCCCAAGUACAAUGG against C16orf52 | -2.07
UUAUCGUCAUGGUAAACAC against GXYLT1 | 0.378
UAGUUGUCCUGGUCGGAGC against LY6E | -2.61
UCUUUAUCAAGUUUACAGG against LANCL3 | -0.0126
UCAGAAGUAACAGCAGAUC against FANCG | 0.307
UUAUCACCCAUAGGAGCCU against LOC400965 | 0.18
AUGGAGACAAGUUACCUGU against DCX | -1.34
UAGUGGAUGUCAAACGAGG against CTSD | 0.501
UUCUGGUAGAUGUGACUGC against ZNF83 | -0.405
AUAGUUAAUUGAAUUUCGG against BMPR2 | -0.638
UAUGGAAUAAGUUGCUCGA against MED30 | -0.0259
